In PubChem BioAssay AID1159580 (chemical genetic matrix, 2015):
The campaign covered roughly 5,500 compounds. About 2,000 (36%) were called active. Another 18% or so got no clear call; they are omitted. No stated cut-off is given here; in the data, active means normalized growth mostly below about 0.91 (no sharp cut-off); inconclusive means no clear call, values can overlap the other calls; inactive means mostly above about 0.92. The list shows a part of the results.

Assay: chemical genetic growth profiling, strain panel (AID 1159580);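 further: tested at 20 µM; growth read once vehicle control cultures reached saturation at 30 °C; 1 = growth at the plate median or of vehicle wells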
Conditions: S. cerevisiae deletion strains, growth OD
[1] = locus YHR030C, strain SLT2, stronger effect = lower value
[2] = locus YHR079C, strain IRE1, stronger effect = lower value
[3] = locus YJL095W, strain BCK1, stronger effect = lower value
[4] = locus YJR066W, strain TOR1, stronger effect = lower value
[5] = locus YLR113W, strain HOG1, stronger effect = lower value
[6] = locus YNL183C, strain NPR1, stronger effect = lower value
[7] = locus YOR231W, strain MKK1, stronger effect = lower value
[8] = locus YPL256C, strain CLN2, stronger effect = lower value

Measured: normalized growth

OC1(c2ccc(Cl)c(C(F)(F)F)c2)CCN(CCCC(c2ccc(F)cc2)c2ccc(F)cc2)CC1
active: locus YAL021C, strain ccr4, stronger effect = lower value 0.0667 | locus YAL026C, strain drs2, stronger effect = lower value 0.0627 | locus YAL030W, strain snc1, stronger effect = lower value 0.0597 | locus YBL061C, strain skt5, stronger effect = lower value 0.0677 | locus YBR009C, strain hhf1, stronger effect = lower value 0.0608 | locus YBR023C, strain chs3, stronger effect = lower value 0.0682 | locus YBR171W, strain sec66, stronger effect = lower value 0.0917 | locus YBR231C, strain swc5, stronger effect = lower value 0.0658 | locus YBR279W, strain paf1, stronger effect = lower value 0.218 | locus YCL011C, strain gbp2, stronger effect = lower value 0.0588 | locus YCL016C, strain dcc1, stronger effect = lower value 0.0739 | locus YCL061C, strain MRC1, stronger effect = lower value 0.394 | locus YCL069W, strain vba3, stronger effect = lower value 0.101 | locus YCR088W, strain abp1, stronger effect = lower value 0.0838 | locus YDL005C, strain med2, stronger effect = lower value 0.0778 | locus YDL040C, strain nat1, stronger effect = lower value 0.109 | locus YDR001C, strain nth1, stronger effect = lower value 0.0892 | locus YDR069C, strain doa4, stronger effect = lower value 0.0704 | locus YDR137W, strain rgp1, stronger effect = lower value 0.111 | locus YDR159W, strain sac3, stronger effect = lower value 0.0866 | locus YDR195W, strain ref2 0.0989 | locus YDR297W, strain sur2, stronger effect = lower value 0.0586 | locus YDR334W, strain swr1, stronger effect = lower value 0.0861 | locus YDR335W, strain msn5, stronger effect = lower value 0.0657 | locus YDR392W, strain spt3, stronger effect = lower value 0.0888 | locus YEL003W, strain gim4, stronger effect = lower value 0.0558 | locus YEL037C, strain rad23, stronger effect = lower value 0.0879 | locus YEL061C, strain CIN8 (second series), stronger effect = lower value 0.0952 | locus YER015W, strain faa2, stronger effect = lower value 0.0667 | locus YER016W, strain bim1, stronger effect = lower value 0.0765 | locus YER111C, strain swi4, stronger effect = lower value 0.14 | locus YER155C, strain BEM2 (second series), stronger effect = lower value 0.468 | locus YFR010W, strain ubp6, stronger effect = lower value 0.0981 | locus YGL167C, strain pmr1, stronger effect = lower value 0.0793 | locus YGL173C, strain kem1, stronger effect = lower value 0.0739 | locus YGL227W, strain vid30, stronger effect = lower value 0.188 | locus YGL240W, strain doc1, stronger effect = lower value 0.317 | locus YGL253W, strain hxk2, stronger effect = lower value 0.0755 | locus YHR013C, strain ard1, stronger effect = lower value 0.148 | locus YHR027C, strain rpn1, stronger effect = lower value 0.067 | locus YHR142W, strain chs7, stronger effect = lower value 0.0949 | locus YJL092W, strain hpr5, stronger effect = lower value 0.105 | locus YJL095W, strain BCK1 (second series), stronger effect = lower value 0.0578 | locus YJL115W, strain asf1, stronger effect = lower value 0.485 | locus YJL129C, strain trk1, stronger effect = lower value 0.0811 | locus YJL154C, strain vps35, stronger effect = lower value 0.0686 | locus YJL164C, strain tpk1, stronger effect = lower value 0.0638 | locus YJL166W, strain qcr8, stronger effect = lower value 0.0607 | locus YKL160W, strain elf1, stronger effect = lower value 0.348 | locus YKR026C, strain gcn3, stronger effect = lower value 0.132 | locus YKR091W, strain srl3, stronger effect = lower value 0.0942 | locus YLL001W, strain dnm1, stronger effect = lower value 0.0836 | locus YLL026W, stronger effect = lower value 0.0586 | locus YLL041C, strain sdh2, stronger effect = lower value 0.0615 | locus YLR027C, strain aat2, stronger effect = lower value 0.0571 | locus YLR221C, strain rsa3, stronger effect = lower value 0.061 | locus YLR258W, strain gsy2, stronger effect = lower value 0.0676 | locus YLR262C, strain YPT6 (second series), stronger effect = lower value 0.0931 | locus YLR320W, strain mms22, stronger effect = lower value 0.141 | locus YLR342W, strain FKS1, stronger effect = lower value 0.0657 | locus YLR357W, strain rsc2, stronger effect = lower value 0.321 | locus YLR370C, strain arc18, stronger effect = lower value 0.0708 | locus YLR384C, strain iki3, stronger effect = lower value 0.127 | locus YML120C, strain ndi1, stronger effect = lower value 0.057 | locus YMR058W, strain fet3, stronger effect = lower value 0.0807 | locus YMR125W, strain sto1, stronger effect = lower value 0.164 | locus YMR129W, stronger effect = lower value 0.0603 | locus YMR205C, strain PFK2, stronger effect = lower value 0.0884 | locus YMR231W, strain pep5, stronger effect = lower value 0.0664 | locus YNL071W, strain lat1, stronger effect = lower value 0.0627 | locus YNL209W, strain ssb2, stronger effect = lower value 0.0684 | locus YNL248C, strain rpa49, stronger effect = lower value 0.196 | locus YNL322C, strain KRE1 (second series), stronger effect = lower value 0.479 | locus YNR049C, strain mso1, stronger effect = lower value 0.12 | locus YOR001W, strain rrp6, stronger effect = lower value 0.0677 | locus YOR070C, strain gyp1, stronger effect = lower value 0.0739 | locus YOR080W, strain dia2, stronger effect = lower value 0.196 | locus YOR083W, strain WHI5, stronger effect = lower value 0.0883 | locus YOR106W, strain vam3, stronger effect = lower value 0.0691 | locus YOR265W, strain rbl2, stronger effect = lower value 0.0702 | locus YOR270C, strain vph1, stronger effect = lower value 0.127 | locus YOR290C, strain snf2, stronger effect = lower value 0.104 | locus YPL051W, strain arl3, stronger effect = lower value 0.0821 | locus YPL078C, strain atp4, stronger effect = lower value 0.216 | locus YPL106C, strain sse1, stronger effect = lower value 0.0967 | locus YPL240C, strain hsp82, stronger effect = lower value 0.0596
inactive: [1] 0.952 | [2] 0.965 | [3] 0.972 | [4] 0.931 | [5] 0.946 | [6] 0.935 | [7] 0.981 | [8] 0.936

O=C(CCCN1CCC(O)(c2ccc(Br)cc2)CC1)c1ccc(F)cc1
inactive: [1] 0.959 | [2] 0.976 | [3] 0.962 | [4] 0.937 | [5] 1.02 | [6] 0.902 | [7] 0.981 | [8] 1.02
